Assay outcomes: PubChem, The Scripps Research Institute Molecular Screening Center
Shown is part of a subset that was picked to be rich in hits.
TTR transcr act = TTR transcription activators in neuroblastoma reporter cells, primary screen, cell-based, luminescence, SH-SY5Y, TTR promoter Gaussia luciferase; AID 1117267, 2014; 100% = recombinant luciferase protein wells; activation, % at 16.7 µM; 1.3% of 92,000 active;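 active = activation above the mean of all tested compounds plus 3 SD, cut at about 9.5% in these data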;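 note: cells exposed to compounds for one day before reading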
TTR inh HuH7 = TTR promoter reporter inhibitors in hepatoma cells, counter-screen for TTR transcription activator project, cell-based, luminescence, HuH7 hepatoma | 4% of 1,100 active | inhibition, % at 16.7 µM | HuH7 TTR promoter-Gaussia luciferase reporter | shares compounds with TTR transcr act;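 active = average inhibition above the solvent-only control wells' mean plus 3 SD, cut at about 15% in these data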;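 note: inhibitors lower well luminescence so higher value means more inhibition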
TTR up confirm = TTR transcription activators, retest, confirmation, cell-based, luminescence, SH-SY5Y, triplicate. SHSY5Y TTR promoter Gaussia luciferase; 100% = purified Lucia enzyme wells, no cells. 1,100 tested, under 10 active. activation, % at 16.7 µM. shares compounds with TTR transcr act. AID 1117280, 2014;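 active = mean activation above a set limit taken from the earlier primary screen, cut at about 11% in these data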
Large screens that a line does not name were inactive (follow-up assays come after a bar, where shown).

O=C(NC1CCCC1)C1c2ccccc2C(=O)N1CCCN1CCOCC1 (stereo unspecified)	none
O=C(Nc1ccc(F)c(Cl)c1)c1nsc(Cl)c1Cl	none
CCCCCn1c(=O)c(Cc2ccccc2)c(O)c2ccccc21	none
C=CCNC(=S)N/N=C(\C)c1cccc(NC(C)=O)c1	none
O=C(c1cc(F)ccc1F)C1CCCN(C(=O)c2ccco2)C1 (stereo unspecified)	none
Fc1ccc(CC2CCN(c3ncnc4sccc34)CC2)cc1	none
Cc1ccc(NC(=O)CSc2nnc(NC(=O)c3ccco3)s2)cc1	none
COc1ccc(NC(=O)Nc2ccc3c(c2)C(=O)N([C@H](C)CO)C[C@@H](C)[C@@H](CN(C)C(=O)C2CCCCC2)OCCCC[C@H](C)O3)cc1	none
N/C(COc1cc(Cl)cc(Cl)c1)=N\O	none
c1coc(CN2CNc3nc4ccccc4n3C2)c1	none
Cc1ccc(S(=O)(=O)n2c3ccc(Cl)cc3c3nc(C)sc32)cc1	TTR transcr act 18 | TTR inh HuH7 inactive | TTR up confirm inactive
O=C(CSc1nnc(NC(=O)c2ccco2)s1)NCc1ccc2c(c1)OCO2	TTR transcr act 21 | TTR inh HuH7 inactive | TTR up confirm inactive
COc1ccccc1CCNC(=O)C(=O)NCC1OCCN1S(=O)(=O)c1ccc([N+](=O)[O-])cc1 (stereo unspecified)	none
C=CCN(C(=O)[C@@H](C)[C@@H](O)c1ccc(C(C)=O)cc1)c1ccccc1	none
Cc1cc(NC(=O)C23CC4CC(C2)CC(n2cnc([N+](=O)[O-])n2)(C4)C3)no1	none
Cc1cccc(NC(=O)c2nc[nH]c2C(=O)N[C@@H](C)c2ccccc2)c1	none
O=C(Nc1ccc([N+](=O)[O-])cc1)NN1CCCCCC1	none
Cc1ccccc1C(=O)N1CCC[C@H]1C(=O)N1CCC[C@H]1C(=O)NCc1ccccn1	TTR transcr act 14 | TTR inh HuH7 inactive | TTR up confirm inactive
COc1ccc(C(=O)NNC(=O)C(=O)Nc2ccc(C)c(Cl)c2)cc1	none
O=C(O)CCCc1nc2ccccc2s1	none
Cc1cc(-c2nc(C)c(-c3nnc(SCC(=O)Nc4ccc(Cl)cc4)n3C)s2)no1	none
COc1ccccc1-c1noc(CCCC(=O)NC2CCCC2)n1	none
CN(CCc1ccccc1)C(=O)c1ccc(NC(=O)Cc2cccc(NC(=O)C3CCN(C(=O)C4CCCCC4)CC3)c2)cc1	TTR transcr act 11.3 | TTR inh HuH7 inactive | TTR up confirm inactive
CCCC(=O)NC(c1ccc(OCC)cc1)c1ccc(OC)c(OC)c1 (stereo unspecified)	none
CCOc1ccccc1NC(=O)CCCCCN1C(=O)[C@@H]2Cc3ccccc3CN2C1=O	none
COC(=O)[C@H](CCSC)NC(=O)Cn1ccc(NC(=O)OCc2ccccc2)nc1=O	none
COc1cc(C2(c3ccc(O)c(OC)c3)C(=O)N(C)c3ccc(C)cc32)ccc1O	none
C=CCn1c(=O)c2c(nc3n2CCCN3CCc2ccccc2)n(C)c1=O	none
CCOc1ccc(-n2c(SCC(=O)Nc3cc(C)on3)nc3c([nH]c4ccccc43)c2=O)cc1	none
CN(Cc1ccccc1)C(=O)OCc1cn(Cc2ccccc2Cl)nn1	none
CCc1ccccc1NC(=O)c1ccc(NCCc2ccccc2)c([N+](=O)[O-])c1	none
Cc1ccc(S(=O)(=O)NC[C@H]2CN(S(=O)(=O)c3ccc(C)cc3)[C@@H](Cc3ccccc3)CO2)cc1	none
COC(=O)c1cc(OC)c(OC)cc1NC(=S)Nc1cc(Cl)ccc1OC	none
CC(C)C(=O)NC(=S)Nc1ccccc1C(=O)NC1CCCCC1	none
Cc1ccc(CS(=O)Cc2ccc(C(=O)NCc3ccccc3Cl)o2)cc1 (stereo unspecified)	none
Cc1noc(C)c1S(=O)(=O)Nc1ccc(C(=O)N2CCc3ccccc3C2)cc1	none
O=C(CSc1ncccc1C(=O)O)c1cccc(C(F)(F)F)c1	none
COc1ccccc1N=NC1=C(O)CC(C)(C)CC1=O	none
CCN1CCCc2cc(CN(CCN3CCOCC3)C(=S)Nc3cccc(C)c3)ccc21	none
CCN1C(=O)c2cccc3c(S(=O)(=O)N(C(=O)c4ccncc4)c4ccc(OC)cc4)ccc1c23	none
O=C(/C=C/[C@H]1O[C@@H](n2cnc3c(NC(=O)c4ccccc4)ncnc32)[C@H](O)[C@@H]1O)NCCc1ccc(F)cc1	TTR transcr act 21 | TTR inh HuH7 inactive | TTR up confirm inactive
O=C(NC12CC3CC(CC(C3)C1)C2)c1ccccc1O	TTR transcr act 9.9
COC(=O)c1ccc(S(=O)(=O)NCCc2ccccc2OC)n1C	none
Cc1nn(C)c(C)c1CCC(=O)N1CCCC(C(=O)c2cccc(OC(C)C)c2)C1 (stereo unspecified)	TTR transcr act 10 | TTR inh HuH7 inactive | TTR up confirm inactive
CCOc1ccc(-c2csc3ncn(-c4ccc(OC)cc4)c(=O)c23)cc1	none
O=C1OCc2ccc(NC(=O)C3CC3)cc21	TTR transcr act 21 | TTR inh HuH7 inactive | TTR up confirm inactive
O=C(CNC(=O)c1ccccc1)NCC(c1ccco1)N1CCCC1 (stereo unspecified)	TTR transcr act 13 | TTR inh HuH7 inactive | TTR up confirm inactive
O=C(Cc1ccc(F)cc1)NC1CCSC1=O (stereo unspecified)	none
CCOc1cc(/C=N\NC(N)=O)cc(Br)c1OC(C)C	none
CC(=O)c1noc(C)c1C(=O)Nc1nccs1	none
CCOc1ccccc1NS(=O)(=O)c1cccs1	none
COc1ccccc1CN(CC(=O)NCc1ccco1)C(=O)CNS(=O)(=O)c1ccc(C)cc1	TTR transcr act 12.1 | TTR inh HuH7 inactive | TTR up confirm inactive
O=c1c2c3c(sc2n(CCN2CCCCC2)c(=O)n1Cc1ccco1)CCCCC3	none
O=C(NNS(=O)(=O)c1ccc(F)cc1F)c1csc(-c2cccnc2)n1	TTR transcr act 19 | TTR inh HuH7 inactive | TTR up confirm inactive
CN(C)CCNc1ccc(CO)c2oc3ccc(O)cc3c(=O)c12	TTR transcr act 16 | TTR inh HuH7 inactive | TTR up confirm 13
COc1ccccc1N1C(=O)[C@@H]2C(C(=O)CN3C(=O)c4ccccc4C3=O)=NN[C@@H]2C1=O	none
Cc1ccc(CN(C)C(=O)c2cccc(S(=O)(=O)N3CCN(Cc4ccccc4)CC3)c2)o1	none
O=C(CCSc1ccccc1)NCC1CCCO1 (stereo unspecified)	TTR transcr act 15 | TTR inh HuH7 inactive | TTR up confirm inactive
COc1ccc2cc(C(=O)NC3CCCCC3)c(=O)oc2c1	TTR transcr act 11.1 | TTR inh HuH7 inactive | TTR up confirm inactive
Cn1c(CNC(=O)c2ccco2)nnc1SCC(=O)N1CCN(c2ccccc2F)CC1	none
O=C(CN1C(=O)NC(CCc2ccccc2)C1=O)N1CCCCCC1 (stereo unspecified)	none
COc1ccc(/C=C/C(=O)N/C(=C\c2ccco2)C(=O)NCCc2nc3ccccc3[nH]2)cc1	TTR transcr act 12.0 | TTR inh HuH7 inactive | TTR up confirm inactive
CCOC(=O)CSc1nnc(-c2ccc(OC)cc2)n1CC	none
COc1cc2ccccc2cc1C(=O)NC1CCCC1	none
O=C(Nc1nccs1)c1ccc2c(c1)OCO2	none
COc1cc(C2NC(=O)NC(C)=C2C(=O)OCC2CCCCC2)cc(Cl)c1O (stereo unspecified)	none
Cc1cc(NC(=O)Cn2ccc([N+](=O)[O-])n2)no1	none
Cc1cccc(C(=O)N(Cc2nc3ccccc3c(=O)[nH]2)C2CCCC2)c1	none
COc1cc(N(C)C)c([N+](=O)[O-])cc1C(=O)NC(C)CNc1ccc([N+](=O)[O-])cc1Cl (stereo unspecified)	none
Cc1ccc([N+](=O)[O-])cc1N=C(c1ccc([N+](=O)[O-])cc1)N1CCOCC1	none
